Among all 5,500 compounds or so, about 2,000 (36%) were called active. Roughly 18% stayed inconclusive and do not appear here. No stated cut-off is given here; in the data, active means normalized growth mostly below about 0.91 (no sharp cut-off); inconclusive means no clear call, values can overlap the other calls; inactive means mostly above about 0.92. The list shows a part of the results.
Assay: chemical genetic growth profiling, strain panel (AID 1159580);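 further: tested at 20 µM; growth read once vehicle control cultures reached saturation at 30 °C; 1 = growth at the plate median or of vehicle wells; lower values mean less growth of the strain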
Conditions: growth OD

Measured: normalized growth

Cc1nnc(NS(=O)(=O)c2ccc(N)cc2)s1
inactive: S. cerevisiae deletion strains, locus YKL009W, strain mrt4, active compounds read low 1.05 | S. cerevisiae deletion strains, locus YKL068W, active compounds read low 0.996 | S. cerevisiae deletion strains, locus YKL085W, strain MDH1 (second series), active compounds read low 0.998 | S. cerevisiae deletion strains, locus YKL085W, strain MDH1, active compounds read low 0.998 | S. cerevisiae deletion strains, locus YKL160W, strain elf1, active compounds read low 1.01 | S. cerevisiae deletion strains, locus YKL190W, strain CNB1, active compounds read low 1.02 | S. cerevisiae deletion strains, locus YKR001C, strain vps1, active compounds read low 1.02 | S. cerevisiae deletion strains, locus YKR026C, strain gcn3, active compounds read low 1.01 | S. cerevisiae deletion strains, locus YKR091W, strain srl3, active compounds read low 0.99 | S. cerevisiae deletion strains, locus YLL001W, strain dnm1, active compounds read low 0.995 | S. cerevisiae deletion strains, locus YLL026W, active compounds read low 0.998 | S. cerevisiae deletion strains, locus YLL041C, strain sdh2, active compounds read low 1 | S. cerevisiae deletion strains, locus YLR027C, strain aat2, active compounds read low 1.01 | S. cerevisiae deletion strains, locus YLR039C, strain RIC1, active compounds read low 1.09 | S. cerevisiae deletion strains, locus YLR058C, strain SHM2, active compounds read low 1.01 | S. cerevisiae deletion strains, locus YLR102C, strain apc9, active compounds read low 0.985 | S. cerevisiae deletion strains, locus YLR113W, strain HOG1, active compounds read low 0.966 | S. cerevisiae deletion strains, locus YLR221C, strain rsa3, active compounds read low 1.01 | S. cerevisiae deletion strains, locus YLR258W, strain gsy2, active compounds read low 0.997 | S. cerevisiae deletion strains, locus YLR262C, strain YPT6 (second series), active compounds read low 0.99 | S. cerevisiae deletion strains, locus YLR262C, strain YPT6, active compounds read low 1.07 | S. cerevisiae deletion strains, locus YLR268W, strain sec22, active compounds read low 1.04 | S. cerevisiae deletion strains, locus YLR320W, strain mms22, active compounds read low 0.99 | S. cerevisiae deletion strains, locus YLR330W, strain CHS5, active compounds read low 1.01 | S. cerevisiae deletion strains, locus YLR342W, strain FKS1 (second series), active compounds read low 1.04 | S. cerevisiae deletion strains, locus YLR342W, strain FKS1, active compounds read low 0.996 | S. cerevisiae deletion strains, locus YLR357W, strain rsc2, active compounds read low 1.03 | S. cerevisiae deletion strains, locus YLR370C, strain arc18, active compounds read low 1.01 | S. cerevisiae deletion strains, locus YLR371W, strain rom2, active compounds read low 0.984 | S. cerevisiae deletion strains, locus YLR384C, strain iki3, active compounds read low 1 | S. cerevisiae deletion strains, locus YLR418C, strain cdc73, active compounds read low 1.04 | S. cerevisiae deletion strains, locus YML016C, strain PPZ1, active compounds read low 1.01 | S. cerevisiae deletion strains, locus YML032C, strain rad52, active compounds read low 1.01 | S. cerevisiae deletion strains, locus YML120C, strain ndi1, active compounds read low 0.987 | S. cerevisiae deletion strains, locus YML124C, strain tub3, active compounds read low 1 | S. cerevisiae deletion strains, locus YMR058W, strain fet3, active compounds read low 0.998 | S. cerevisiae deletion strains, locus YMR078C, strain ctf18, active compounds read low 0.991 | S. cerevisiae deletion strains, locus YMR125W, strain sto1, active compounds read low 0.998 | S. cerevisiae deletion strains, locus YMR129W, active compounds read low 1.01 | S. cerevisiae deletion strains, locus YMR205C, strain PFK2, active compounds read low 1 | S. cerevisiae deletion strains, locus YMR223W, strain ubp8, active compounds read low 0.997 | S. cerevisiae deletion strains, locus YMR231W, strain pep5, active compounds read low 1 | S. cerevisiae deletion strains, locus YMR263W, strain SAP30, active compounds read low 1.01 | S. cerevisiae deletion strains, locus YMR307W, strain GAS1, active compounds read low 0.987 | S. cerevisiae deletion strains, locus YNL067W, strain RPL9B, active compounds read low 1.02 | S. cerevisiae deletion strains, locus YNL071W, strain lat1, active compounds read low 0.993 | S. cerevisiae deletion strains, locus YNL128W, strain TEP1, active compounds read low 1.03 | S. cerevisiae deletion strains, locus YNL153C, strain GIM3, active compounds read low 1.01 | S. cerevisiae deletion strains, locus YNL183C, strain NPR1, active compounds read low 0.953 | S. cerevisiae deletion strains, locus YNL209W, strain ssb2, active compounds read low 1.01 | S. cerevisiae deletion strains, locus YNL233W, strain BNI4, active compounds read low 1.01 | S. cerevisiae deletion strains, locus YNL248C, strain rpa49, active compounds read low 1.01 | S. cerevisiae deletion strains, locus YNL250W, strain rad50, active compounds read low 1.01 | S. cerevisiae deletion strains, locus YNL271C, strain bni1, active compounds read low 1 | S. cerevisiae deletion strains, locus YNL298W, strain CLA4, active compounds read low 1.03 | S. cerevisiae deletion strains, locus YNL307C, strain MCK1, active compounds read low 1 | S. cerevisiae deletion strains, locus YNL322C, strain KRE1 (second series), active compounds read low 0.999 | S. cerevisiae deletion strains, locus YNR049C, strain mso1, active compounds read low 1 | S. cerevisiae deletion strains, locus YNR052C, strain pop2, active compounds read low 0.989 | S. cerevisiae deletion strains, locus YOL006C, strain TOP1, active compounds read low 1.04 | S. cerevisiae deletion strains, locus YOL012C, strain htz1 0.962 | S. cerevisiae deletion strains, locus YOL147C, strain pex11, active compounds read low 0.986 | S. cerevisiae deletion strains, locus YOR001W, strain rrp6, active compounds read low 1 | S. cerevisiae deletion strains, locus YOR061W, strain CKA2, active compounds read low 1.01 | S. cerevisiae deletion strains, locus YOR069W, strain VPS5, active compounds read low 1.01 | S. cerevisiae deletion strains, locus YOR070C, strain gyp1, active compounds read low 1.01 | S. cerevisiae deletion strains, locus YOR080W, strain dia2, active compounds read low 1 | S. cerevisiae deletion strains, locus YOR083W, strain WHI5, active compounds read low 0.978 | S. cerevisiae deletion strains, locus YOR106W, strain vam3, active compounds read low 1.02 | S. cerevisiae deletion strains, locus YOR136W, strain idh2, active compounds read low 0.992 | S. cerevisiae deletion strains, locus YOR144C, strain elg1, active compounds read low 0.992 | S. cerevisiae deletion strains, locus YOR184W, strain ser1, active compounds read low 1.01 | S. cerevisiae deletion strains, locus YOR231W, strain MKK1, active compounds read low 1.01 | S. cerevisiae deletion strains, locus YOR265W, strain rbl2, active compounds read low 1 | S. cerevisiae deletion strains, locus YOR270C, strain vph1, active compounds read low 1.02 | S. cerevisiae deletion strains, locus YOR290C, strain snf2, active compounds read low 1 | S. cerevisiae deletion strains, locus YOR316C, strain cot1, active compounds read low 0.99 | S. cerevisiae deletion strains, locus YPL051W, strain arl3, active compounds read low 1 | S. cerevisiae deletion strains, locus YPL078C, strain atp4, active compounds read low 0.999 | S. cerevisiae deletion strains, locus YPL106C, strain sse1, active compounds read low 1.02 | S. cerevisiae deletion strains, locus YPL240C, strain hsp82, active compounds read low 1.02 | S. cerevisiae deletion strains, locus YPL241C, strain CIN2, active compounds read low 1.01 | S. cerevisiae deletion strains, locus YPL256C, strain CLN2, active compounds read low 0.979 | S. cerevisiae deletion strains, locus YPR119W, strain clb2, active compounds read low 0.989 | S. cerevisiae deletion strains, locus YPR141C, strain kar3, active compounds read low 1.01 | S. cerevisiae deletion strains, locus YPR163C, strain tif3, active compounds read low 0.992 | S. cerevisiae deletion strains, locus YPR167C, strain met16, active compounds read low 0.997 | S. cerevisiae deletion strains, strain wtn01, active compounds read low 1.02 | S. cerevisiae strains, strain wild type, active compounds read low 1.01
